# From PubChem BioAssay
# The source made the active and inactive calls.
# Assays:
# Albumin (Bos taurus) = Albumin (Bos taurus) (UniProt P02769); experiment: bovine serum albumin binders on microarray, profiling panel, artefact control for SMM control protein annotation, biochemical, small-molecule microarray, Alexa647 label, 635/667 nm fluorescence (AID 1118); conditions: BSA-A647 binding, fluorescence 635 nm, higher = more signal;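 further: score merges 667 nm emission intensity and signal-to-noise per printed compound spot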
# Albumin (Bos taurus), sequence (P02769 whole entry, looked up): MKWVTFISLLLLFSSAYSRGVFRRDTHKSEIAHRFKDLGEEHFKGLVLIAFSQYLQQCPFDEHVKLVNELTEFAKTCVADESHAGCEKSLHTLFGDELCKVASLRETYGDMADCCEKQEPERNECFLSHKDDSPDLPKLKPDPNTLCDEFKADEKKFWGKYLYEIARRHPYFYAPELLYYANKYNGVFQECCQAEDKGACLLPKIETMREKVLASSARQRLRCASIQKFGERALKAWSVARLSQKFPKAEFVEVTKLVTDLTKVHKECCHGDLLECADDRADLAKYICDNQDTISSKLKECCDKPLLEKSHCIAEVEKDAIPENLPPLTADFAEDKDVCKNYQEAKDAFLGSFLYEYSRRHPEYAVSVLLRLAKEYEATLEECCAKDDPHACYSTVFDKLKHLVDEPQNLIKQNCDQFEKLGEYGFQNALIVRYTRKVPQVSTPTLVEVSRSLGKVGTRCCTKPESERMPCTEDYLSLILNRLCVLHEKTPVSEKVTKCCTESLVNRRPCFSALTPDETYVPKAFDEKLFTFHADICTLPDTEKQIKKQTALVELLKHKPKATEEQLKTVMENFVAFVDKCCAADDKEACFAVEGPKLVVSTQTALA
# [1] = small-molecule microarray binders of probe aXIP, primary screen, biochemical, NeuroSMM set, 635/667 nm fluorescence (AID 1119); conditions: higher = more signal, called active from +8 up or from −8 down;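 further: probe is the protein aXip251-270 applied at 1 µg/mL to compound-printed slides; binding of probe to printed compounds measured as 667 nm fluorescence plus signal to noise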
# [2] = small-molecule binders of probe aNOTCH3, primary screen, biochemical, small-molecule microarray, 635/667 nm fluorescence (AID 1120); conditions: higher = more signal;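 further: probe is a biotin-tagged antibody raised against NOTCH3 rather than NOTCH3 protein; score merges spot fluorescence near 667 nm with spot signal to noise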
# [3] = small-molecule binders of probe aNOTCH2, primary screen, biochemical, small-molecule microarray, 635/667 nm fluorescence (AID 1121); conditions: higher = more signal;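 further: score merges feature fluorescence read at 667 nm with its signal to noise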
# [4] = target: Carbonic anhydrase 2 (Homo sapiens) (UniProt P00918); experiment: CAII small-molecule binders, profiling panel, biochemical, small-molecule microarray, Alexa647-labelled CAII (AID 1122); conditions: CAII-A647 binding fluorescence, higher = more signal
# [5] = COS7 lysate on small-molecule microarray, probe aHis, 635 nm (AID 1123); conditions: COS7 cell lysate, fluorescence, higher = more signal;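 further: z-score combines 667nm fluorescence intensity with signal-to-noise per printed compound spot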
# [6] = compound binding in COS7 lysate, probe aLAP1, primary screen, cell lysate, small-molecule microarray (AID 1124); conditions: probe aLAP1, fluorescence, higher = more signal;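 further: lysate comes from COS7 cells expressing LAP1 and is applied at 0.3 µg/mL; score merges spot fluorescence near 667 nm with signal-to-noise over triplicate slides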
# Sam68 (KHDRBS1) = experiment: Sam68 small-molecule binders, primary screen, biochemical, small-molecule microarray, 635 nm fluorescence (AID 1125); conditions: small-molecule microarray binding, higher = more signal;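 further: score merges 667 nm channel intensity with signal to noise over triplicate slides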
# [7] = test system: Chordin-like protein 2 (CHRDL2); experiment: CHRDL2 small-molecule binders, primary screen, biochemical, small-molecule microarray, 635 nm fluorescence (AID 1126); conditions: small-molecule microarray binding, fluorescence 635 nm; higher = more signal;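 further: printed compound slides probed with Chrdl2 protein at 4 µg/mL for 1 h at 4 C; score merges 667 nm emission intensity with signal to noise over three replicate slides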
# [8] = target: Concanavalin-A (Canavalia ensiformis) (UniProt P02866); experiment: ConA small-molecule binders, primary screen, artefact control for SMM control protein annotation, biochemical, small-molecule microarray, Alexa647 label, 635 nm (AID 1127); conditions: ConA-A647 binding fluorescence, higher = more signal;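 further: z combines 667 nm emission intensity with signal-to-noise across three replicate slides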
# Concanavalin-A (Canavalia ensiformis), sequence (P02866 whole entry, looked up): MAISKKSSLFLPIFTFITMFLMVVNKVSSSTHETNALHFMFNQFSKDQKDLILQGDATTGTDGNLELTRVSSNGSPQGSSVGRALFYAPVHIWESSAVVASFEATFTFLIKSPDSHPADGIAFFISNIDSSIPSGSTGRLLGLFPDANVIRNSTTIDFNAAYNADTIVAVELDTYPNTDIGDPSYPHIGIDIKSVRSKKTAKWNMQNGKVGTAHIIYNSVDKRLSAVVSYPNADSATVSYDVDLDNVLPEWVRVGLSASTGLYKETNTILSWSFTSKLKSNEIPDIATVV
SMILES,composite z-score (Albumin (Bos taurus)),composite Z-score [1],composite z-score [2],composite z-score [3],composite z-score [4],composite z-score [5],composite z-score [6],composite z-score (Sam68 (KHDRBS1)),composite z-score [7],composite z-score [8]
COC(=O)Cn1c(C(=O)N2CCCC2)cc2c1C[C@H]1CN(C(=O)c3ccccc3)[C@@](Cc3ccc(OC)cc3)(C(=O)OC)[C@@H]21,0.92,1.09 (inactive),0.707,0.375,0.587,2.68,-0.268,0.931,0.207,0.73
COc1ccc([Si](C)(C)[C@H]2[C@H](CC(=O)N3Cc4ccccc4C[C@H]3CO)O[C@@]3(C(=O)N(Cc4cccc(N5CCOC5=O)c4)c4ccccc43)[C@@H]2C)cc1,-0.89,0.55 (inactive),-0.0077,-0.104,0.574,0.784,0.0161,0.847,1.45,0.791
C[N+](C)(C)CCCCNC(=O)[C@H]1C[C@H]2C(=O)NCC(=O)N2[C@H]1c1cccc(OCCO)c1,-1.39,1.49 (inactive),0.147,-0.112,0.454,0.961,0.258,1.05,1.45,1.12
COc1cc(CO)cc(I)c1O[C@H]1C=C(C(=O)NCCO)C[C@@H](N(CC2CCCCC2)C(=O)c2cc3ccccc3oc2=O)[C@@H]1O,-0.0129,0.577 (inactive),0.0158,-0.12,-0.0979,0.14,0.379,-0.461,0.538,0.358
COc1cccc([C@@H]2[C@@H](C)CC[C@H]3C(=O)N(C)[C@@H](C(C)C)C(=O)N23)c1,-0.199,0.4 (inactive),-0.0111,-0.181,-0.155,0.0706,-0.343,0.346,0.466,0.416
C=CC[C@]1(C(=O)OC)N=C(c2ccc(OCCCO)cc2)O[C@H]1c1ccccc1CN=[N+]=[N-],-0.573,3.17 (inactive),-0.0598,0.122,0.206,2.41,-0.0978,-1.11,-0.45,-1.06
O=C(NCc1ccccc1)[C@@]1(Cc2ccccc2)COC(c2ccc(OCCCO)cc2)=N1,0.48,-0.179 (inactive),0.0539,-0.0063,0.504,1.71,0.144,0.682,-0.594,0.865
CC[C@@H]1C=C(C(=O)O)[C@H](c2ccccc2)N1S(=O)(=O)c1ccc([N+](=O)[O-])cc1,0.938,0.0692 (inactive),0.0793,-0.0983,0.514,2.43,0.612,1.04,-0.812,0.942
CN1C(=O)C2C=CC(C(O)C3CC=CCC3)N(Nc3ccccc3)C2C1=O (stereo not given),0.598,-0.442 (inactive),0.351,0.0697,0.715,2.75,-0.147,1.3,0.912,0.955
C=CCOC(=O)[C@@H]1[C@H]2C(=O)O[C@H](c3ccccc3)[C@H](c3ccccc3)N2[C@H](c2ccc(OCCOC(=O)[C@H]3C[C@H]4C(=O)N5CCC[C@H]5C(=O)N4[C@H]3c3ccc(O)cc3)cc2)[C@@]12C(=O)Nc1ccccc12,-0.876,0.223 (inactive),-0.125,-0.185,0.252,1.12,0.333,1.27,0.95,1.19
COCC(=C=CC[C@H](O)c1ccc(OCCO)cc1)C[C@H](O)c1ccccn1,-0.769,1.14 (inactive),-0.217,-0.0942,0.603,0.257,-0.0662,0.359,-0.6,0.0109
CN(C)CCCC[C@@H]1NC(=O)[C@@H]2C[C@H](C(=O)O)[C@H](c3ccc(O)cc3)N2C1=O,-1.07,0.361 (inactive),0.237,-0.117,0.398,0.917,0.324,0.916,0.917,1.12
COc1ccc([Si](C)(C)[C@H]2[C@H](CCO)O[C@@]3(C(=O)N(Cc4ccccc4)c4ccc(N5C(=O)c6cccc7cccc5c67)cc43)[C@@H]2C)cc1,0.151,-0.229 (inactive),-0.18,-0.155,0.286,0.0609,1.06,0.143,-0.966,0.386
COC(=O)[C@@]1(Cc2ccc(OC)cc2)[C@H]2c3cc(C(=O)N(C)C)n(Cc4ccc(C)c(F)c4F)c3C[C@H]2CN1C(=O)c1ccccc1,0.856,0.0888 (inactive),0.0159,-0.108,0.535,1.41,0.0293,0.138,-1.22,0.782
C[C@H]1C2[C@H](Cc3ccccc3)NC(=O)[C@]23C(=O)N[C@H](Cc2ccccc2)C(=O)N[C@@H](Cc2ccccc2)C(=O)NC/C=C\C/C=C/C3[C@@H]2O[C@]12C (stereo not given in full),0.992,0.448 (inactive),0.36,-0.0942,0.742,0.0046,0.0901,-0.221,0.371,-1.08
COc1ccc([Si](C)(C)[C@H]2[C@H](CCO)O[C@@]3(C(=O)N(Cc4ccc(N5CCCCC5=O)cc4)c4ccccc43)[C@@H]2C)cc1,0.643,-0.247 (inactive),0.25,-0.0846,0.596,1.79,0.109,1.3,-0.0425,1.12
COc1ccc([Si](C)(C)[C@@H]2[C@@H](CC(=O)N(CCO)Cc3ccccc3)O[C@]3(C(=O)N(Cc4cccc(N5CCC5=O)c4)c4ccccc43)[C@H]2C)cc1,0.047,0.0923 (inactive),-0.0647,-0.0916,0.401,2.49,1.95,1.05,0.9,0.902
CO[C@H]1COC(=O)CC=C[C@H](C)COC(=O)[C@@H](OCc2ccccc2)C=C[C@@H]1C,-0.877,2.71 (inactive),-0.308,-0.14,-0.394,-0.234,0.0842,0.379,1.51,-0.602
Cc1ccc(S[C@]2(C(=O)O)CC(=O)N(Cc3ccccc3)[C@@H]2c2ccc(CO)cc2)cc1,-0.0554,1.28 (inactive),-0.0328,-0.154,0.724,1.02,0.623,0.401,-0.852,-0.467
COC(=O)C[C@H]1O[C@]2(C(=O)N(C)c3ccccc32)[C@@H](C)[C@@H]1[Si](C)(C)c1ccc(OC)cc1,0.163,-0.211 (inactive),0.0185,-0.135,0.158,0.342,0.494,0.567,0.291,0.598
Cc1ccc(S[C@]2(C(=O)NCCCN(C)C)CC(=O)N(C3CCCCC3)[C@@H]2c2ccc(CO)cc2I)cc1,-1.58,-0.102 (inactive),0.0836,-0.107,0.442,1.51,0.379,-0.171,-0.801,-1.49
COc1cc([C@@H]2N[C@H](C(=O)O)Cc3c2[nH]c2ccccc32)cc(OC)c1OC,0.1,-0.651 (inactive),0.059,-0.089,-0.0165,-0.0553,0.238,0.0713,0.475,0.245
C=CCN1C(=O)[C@]2(O[C@H](CCn3cc(CCO)nn3)[C@@H]([Si](C)(C)c3ccc(OC)cc3)[C@@H]2C)c2cc(NC(=O)c3ccc(OC)cc3)ccc21,0.0645,-0.624 (inactive),0.141,-0.044,0.131,0.514,-0.0812,1.3,0.782,1.08
O=C1C[C@@](C(=O)NCCN2CCOCC2)(c2ccc([N+](=O)[O-])cc2)[C@@H](c2ccc(CO)cc2)N1C1CCCCC1,-0.218,-0.346 (inactive),0.0597,0.188,0.656,1.79,0.596,1.17,0.395,1.06
C[C@@H]1C=CCC(=O)OC[C@H]2O[C@@H](C=C[C@@H]2O)[C@H](C)C=CCC(=O)OC[C@H]2O[C@H]1C=C[C@@H]2O,-0.581,1.21 (inactive),0.716,-0.0318,-0.227,-0.268,-0.725,0.65,1.58,-0.343
O=C(O)[C@@H]1Cc2c([nH]c3ccccc23)[C@@H](c2ccccc2)N1,0.118,0.756 (inactive),-0.082,-0.0148,-0.0448,0.319,-0.0124,-0.188,0.379,0.813
CCCC[C@@H]1C[C@H]1[C@@H](NC(=O)c1ccccc1)c1ccccc1C(F)(F)F,1.01,-0.814 (inactive),0.0493,0.0116,0.412,3.03,0.13,1.14,0.377,1.17
